Compounds with a hit are over-represented: about 4.9% of the library has one in this group of screens.
dFosB activator = enhances mouse delta FosB homodimer DNA binding; activation, % at 25 µM; P13346; purified delta FosB, TAMRA-CDK5 oligo fluorescence polarization; percent of positive-control signal above neutral wells; AID 493131; hit rate 0.99% among 340,000;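 active = mean activation above about 17%, with every replicate also reaching it, limit read from the data, passing the limit was not always enough; inconclusive = only one of the two conditions met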
Target sequence (P13346 whole entry, looked up): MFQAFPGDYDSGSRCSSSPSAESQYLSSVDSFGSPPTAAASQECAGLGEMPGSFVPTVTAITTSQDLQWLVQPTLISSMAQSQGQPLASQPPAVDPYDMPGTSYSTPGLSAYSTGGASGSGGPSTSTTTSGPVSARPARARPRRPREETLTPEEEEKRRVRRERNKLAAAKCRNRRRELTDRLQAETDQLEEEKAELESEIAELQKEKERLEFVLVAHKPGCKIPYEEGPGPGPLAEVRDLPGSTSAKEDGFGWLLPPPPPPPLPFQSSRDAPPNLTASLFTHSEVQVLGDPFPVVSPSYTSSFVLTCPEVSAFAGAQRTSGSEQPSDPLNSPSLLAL
HSF-1 act = increases HSF-1 driven luciferase reporter signal | AID 504408 | NIH3T3-HGL HSF-1 luciferase reporter, MG132, 8 h; 100% = twice DMSO control signal | hit rate 1.7% among 300,000 | activation, % at 9 µM;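 active = mean replicate activation of at least 50% with a set share of replicates each reaching 50%; inconclusive = only one of those two conditions met; inactive = mean below 50% and too few replicates reaching it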
HSF1 inhib = HSF1 inhibition | activity change, negative = inhibition, % at 7.5 µM (by protocol) | NIH3T3-HGL HSE-luciferase, MG132-induced, luminescence 8 h; hits give low values | hit rate 0.77% among 300,000;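 active = more than half of replicate wells show activity change below -50%, luminescence cut by over half; inconclusive = some wells, but at most half, below -50%; inactive = no replicate well below -50%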;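 note: luciferase reports HSF-1 transcriptional activity via heat shock element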
Platelet DG rel = modulates dense granule release in human platelets; human platelet-rich plasma, SFLLRN dense granule ATP release, luminescence; inhibition, %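 (compounds screened at 7.5 µM in platelet-rich plasma)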; hit rate 0.22% among 300,000; AID 1663;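 active = mean replicate score, as percent of positive control, at or above 50; inconclusive = mean below 50 but at least one replicate at or above 50; inactive = mean and every replicate below 50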
MPTP block = inhibitors of mitochondrial permeability transition pore | AID 602449 | inhibition, % at 10 µM | isolated mouse mitochondria, Ca2+ swelling absorbance, 30 min | hit rate 1.4% among 360,000;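 active = inhibition of 50% or more, scaled per plate between neutral and stimulator controls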
HSP90 inh = blocks HSP90-mediated luciferase refolding in reticulocyte lysate; AID 1789; Rabbit reticulocyte lysate, luciferase refolding luminescence, 3 h; inhibition, % at 5.6 µM; hit rate 0.91% among 290,000;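 active = inhibition above the screen-wide mean plus 3 SD, computed separately per campaign, cut at about 16% in these data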;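 note: inhibitors lower the luminescence because luciferase stays unfolded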
Rh123 counter = Rhodamine 123 counter-screen of mitochondrial pore hits. AID 624504. hit rate 78% among 5,000. shares compounds with MPTP block. isolated mitochondria, membrane potential, Rhodamine 123 fluorescence. inhibition, % at 10 µM; in the data active = inhibition above about 22%
MPTP abs DR = dose response confirmation of mitochondrial permeability transition pore inhibitors; shares compounds with MPTP block; isolated mitochondria swelling, absorbance; IC50, µM; hit rate 58% among 780; in the data active = IC50 below about 20 µM
MPTP cs DR = MPTP inhibitor counter-screen activity, dose response; shares compounds with MPTP block; hit rate 49% among 780; IC50, µM; isolated mitochondria counterscreen, fluorescence read-out; in the data active = IC50 below about 80 µM
Of the large screens only hits and unclear results are named; the others gave an inactive call (follow-up assays come after a bar, where shown).

CN(C)CCCNS(=O)(=O)c1ccc(N2CCN(Cc3ccc4c(c3)OCO4)CC2)c([N+](=O)[O-])c1	MPTP block 87.2 | Rh123 counter 93.1
CC(=O)N(CN1C(=O)c2ccccc2C1=O)c1cccc(C)c1	none
O=C(Nc1ccncc1)c1cccc(S(=O)(=O)N2CCc3ccccc32)c1	MPTP block 96 (no result: HSP90 inh) | Rh123 counter 94
O=C(NCc1cccc(C(F)(F)F)c1)c1cccc(S(=O)(=O)NCc2ccccc2)c1	MPTP block 60.0 | Rh123 counter 71.2
O=C(N/N=C/c1ccccc1Cl)c1[nH]c2ccc(Br)cc2c1-c1ccccc1	MPTP block 82.4 | Rh123 counter 87.6
Cc1ccccc1OCCNC(=O)CSc1ccc(C(F)(F)F)cc1[N+](=O)[O-]	MPTP block 93.1 | Rh123 counter 73.4
O=C(Cc1ccc(Br)cc1)Nc1ncc([N+](=O)[O-])s1	MPTP block 74 | Rh123 counter 82
CCn1nc(C)c(CNC(=O)CCc2nnc(-c3ccc(C(C)=O)s3)o2)c1C	none
Cc1ccccc1OCc1nc2ccccc2c(=O)n1/N=C/c1c[nH]c2ccccc12	none
CCN(CC)S(=O)(=O)c1ccc(N2CCCC2)c(NC(=O)c2ccc(N3CCCC3=O)cc2)c1	none (no result: HSP90 inh)
O=C(Nc1ccc(C(F)(F)F)cc1)C1CCN(S(=O)(=O)c2ccc(N3CCCC3=O)cc2)CC1	MPTP block 92.1 | Rh123 counter 88.5
O=C(COC(=O)CNS(=O)(=O)c1ccc2ccccc2c1)Nc1ccccc1Sc1ccccc1	none
CCNC(=S)N/N=C/c1cccs1	none
CC(C)=CCC[C@H](C)C[C@@H]1Cc2[nH]c(=S)[nH]c(=O)c2[C@@H](c2ccc(F)cc2)O1	none (no result: dFosB activator, HSF-1 act, HSF1 inhib, Platelet DG rel, HSP90 inh)
CC(=O)Nc1csc2ccccc12	none
CCCCc1ccc(NC(=S)NCc2cccs2)cc1	MPTP block 84 | Rh123 counter 80
N=c1c(C(=O)NCC2CCCO2)cc2c(=O)n3ccccc3nc2n1Cc1ccccc1 (stereo unspecified)	none
O=C(NCc1ccc2c(c1)OCO2)Nc1ccc([N+](=O)[O-])cc1	MPTP block 81 | Rh123 counter 83
CC(CN1CCOCC1)OC(=O)c1ccccc1 (stereo unspecified)	none
CCOP(=O)(OCC)C(NC(=O)Nc1ccc(Cl)c(Cl)c1)C(N)=O (stereo unspecified)	none
NC1=NC(=O)/C(=C/c2ccccc2OCC(=O)Nc2ccc(F)cc2)S1	dFosB activator inconclusive (no result: HSF-1 act, HSF1 inhib, Platelet DG rel, HSP90 inh)
CCOC(=O)c1sc(-c2ccc(Cl)cc2Cl)nc1O	none
CCOC(=O)c1cn[nH]c1NC(=S)Nc1ccc(Cl)cc1	MPTP block 66.1 (no result: dFosB activator) | Rh123 counter 64.7
COc1cccc(-c2csc(N3CCN(C(=O)Nc4ccc(Cl)cc4)CC3)n2)c1	MPTP block 88 | Rh123 counter 89
O=C(COc1ccc(Cl)cc1)Nc1ncc([N+](=O)[O-])s1	HSF-1 act 78, MPTP block 95 | Rh123 counter 103
N#Cc1c(NC(=O)c2ccccc2)sc2c1CCC2	none
Cc1cccnc1CN1CCN(C(=O)c2cc(COc3ccc4ncccc4c3)on2)CC1	Platelet DG rel inconclusive, MPTP block 103.7 | Rh123 counter 102.4
CCc1ccccc1NC(=O)NC1CCCCCCC1	none (no result: HSF-1 act, HSF1 inhib, Platelet DG rel)
CN(NC(=S)Nc1ccc(OC(F)F)cc1)C(=S)Nc1ccc(OC(F)F)cc1	MPTP block 84 (no result: HSF-1 act, HSF1 inhib) | Rh123 counter 93
CC(=O)Nc1ccc2c(c1)C(=O)c1cccc(C(=O)O)c1-2	none (no result: HSF-1 act, HSF1 inhib, Platelet DG rel, HSP90 inh)
COc1cc(Cl)c(C)cc1NC(=O)CN1CCN(C(=O)C2CC2)CC1	none (no result: HSF-1 act, HSF1 inhib, Platelet DG rel, HSP90 inh)
CCOC(=O)C1(CC2CCCCO2)CCN(C(=O)Nc2ccc(C(=O)OC)cc2)CC1 (stereo unspecified)	MPTP block 56.5 | Rh123 counter 60.9
CNCc1ccccc1Sc1cccc2ccccc12	MPTP block 93.1 | Rh123 counter 20.3
O=C(Nc1ccc(Cc2ccncc2)cc1)c1ccc(Cl)c([N+](=O)[O-])c1	MPTP block 53.9 | Rh123 counter 75.2
O=C(Nc1cccc(C(F)(F)F)c1)c1sc(Cl)nc1C(F)(F)F	MPTP block 83 | Rh123 counter 77
CCCn1c(/C=N/Nc2nc3ccccc3[nH]2)nc2ccccc21	dFosB activator inconclusive, MPTP block 89.9 (no result: HSF-1 act, HSF1 inhib, Platelet DG rel) | Rh123 counter 80.8
COc1ccccc1N=c1scc(-c2ccc3c(c2)NC(=O)CO3)n1CC1CCCO1 (stereo unspecified)	MPTP block 63.8 | Rh123 counter inactive | MPTP abs DR inactive | MPTP cs DR 41.2
CCOC(=O)C1(CCOc2ccccc2)CCN(Cc2ccc(OC)c(COC)c2)CC1	MPTP block 86.4 | Rh123 counter 74.5
COc1cccc(CNC(=O)COc2cc3c(c4oc(=O)cc(C)c24)CCC(C)(C)O3)c1	none
Cc1csc(NC(=O)Nc2cccc(Cl)c2)n1	HSF-1 act 55.4, MPTP block 91.9 | Rh123 counter 75.2
CC(C)Oc1ccc(CNC(=S)Nc2ccccc2)cc1Cl	none
CCN(C(=O)c1cccnc1SC)C12CC3CC(CC(C3)C1)C2	none
CC(C)CC1Nc2ncnc(N3CCN(c4ccccc4)CC3)c2N(Cc2ccc(Br)cc2)C1=O (stereo unspecified)	none (no result: HSP90 inh)
CCOC(=O)N1CCN(C(=O)c2cc(Cl)c(Cl)cc2C(=O)O)CC1	MPTP block 54.8 | Rh123 counter inactive | MPTP abs DR inactive | MPTP cs DR inactive
Cc1ncc(CO)c(/C=N/NC(=S)Nc2cccc(Cl)c2)c1O	MPTP block 78.4 | Rh123 counter 79.2
Cc1c(C(=O)N/N=C/c2cccnc2)nnn1-c1nonc1N	none
O=C(CNc1ccc(C(F)(F)F)cc1)Nc1cccc(S(=O)(=O)N2CCCC2)c1	none (no result: HSF-1 act, HSF1 inhib, Platelet DG rel, HSP90 inh)
O=C(CCNS(=O)(=O)c1ccc(Cl)cc1)NCCc1ccccc1	none (no result: dFosB activator, HSF-1 act, HSF1 inhib, Platelet DG rel, HSP90 inh)
O=C(Nc1ccc(Cl)c(Cl)c1)Nc1cc(C(=O)N2CCOCC2)ccc1N1CCCCC1	MPTP block 95 | Rh123 counter inactive | MPTP abs DR 18 | MPTP cs DR <2.5
O=C(Nc1ccc(Cl)c(C(F)(F)F)c1)c1ccco1	MPTP block 80.6 (no result: HSF-1 act, HSF1 inhib, Platelet DG rel) | Rh123 counter 73.5
COc1ccc(NC(=O)Cn2nnc(-c3ccccc3NC(=O)c3cccs3)n2)cc1	HSF-1 act inconclusive
c1cc(CSc2nnc(-c3ccc4c(c3)OCO4)o2)ccn1	none
CCc1c(C)sc(NC(=O)Cn2nc(C(F)(F)F)c3c2CCCC3)c1C#N	MPTP block 65.1 | Rh123 counter 76.6
N#C/C(=C(/O)C(Cl)(Cl)Cl)c1nc2ccccc2[nH]1	MPTP block 76 | Rh123 counter 81

Compound activity as filed in PubChem.
